According to PubChem BioAssay (NCATS):
Records with an inconclusive call do not appear. Where a call stands in place of a potency, no number is given. Values without a mark were called inactive. Activity calls are given as the source filed them. The call rests on the fitted dose curve; in most records, active means well fitted curve in the direction sought with a large enough effect; inconclusive means small, poorly fitted or top-dose-only effect, or another doubt; inactive means no such curve, though single readings can be large; an effect the other way counts as inactive or inconclusive.

How the values were obtained:
[1] = molecular target: Aldehyde dehydrogenase, mitochondrial (Homo sapiens) (UniProt P05091); test: qHTS for Inhibitors of the Aldehyde Dehydrogenase Family (ALDH2) Primary screen (AID 2061308); further: nearly all actives have a fitted effect of over 55% in size; further: potency means the concentration at half of the fitted maximal effect
[2] = molecular target: Retinal dehydrogenase 2 (Homo sapiens) (UniProt O94788); test: qHTS for Inhibitors of the Aldehyde Dehydrogenase Family (ALDH1A2) Confirmation screens (AID 2061314); further: nearly all actives have a fitted effect of over 65% in size; further: potency means the concentration at half of the fitted maximal effect
[3] = molecular target: Retinaldehyde dehydrogenase 3 (Homo sapiens) (UniProt P47895); test: qHTS for Inhibitors of the Aldehyde Dehydrogenase Family (ALDH1A3) Validation screen (AID 2061312); further: nearly all actives have a fitted effect of over 45% in size
[4] = molecular target: Retinaldehyde dehydrogenase 3 (Homo sapiens) (UniProt P47895); test: qHTS for Inhibitors of the Aldehyde Dehydrogenase Family (ALDH1A3) Primary screen (AID 2061315)
[5] = BET inhibitor-based combinations targeting novel dependencies in MECOM-rearranged (r) AML: OCI-AML3 cell line (AID 2202232); conditions: Potency: OCI-AML3 viability; further: nearly all actives have a fitted effect of over 35% in size; further: potency means the concentration at half of the fitted maximal effect
Procedure, shortened: (§1)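 Each compound was tested at eleven concentrations on cells seeded at 500/well. After two days' incubation, ATP-based luminescence reported viability; responses relative to DMSO and blank wells yielded AUC and cell-line-centred Z-AUC.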

[6] = BET inhibitor-based combinations targeting novel dependencies in MECOM-rearranged (r) AML: MV-4-11 cell line (AID 2202233); further: nearly all actives have a fitted effect of over 45% in size; further: potency means the concentration at half of the fitted maximal effect
Procedure, shortened: (§2)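 First, 500 cells per well were seeded; next, drugs were pinned as 11-point doses; then plates sat 48 hr in the incubator; finally CellTiter-Glo was added and luminescence read, with AUC and Z-AUC computed.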

[7] = BET inhibitor-based combinations targeting novel dependencies in MECOM-rearranged (r) AML: HNT-34 cell line (AID 2202234); further: nearly all actives have a fitted effect of over 35% in size; further: potency means the concentration at half of the fitted maximal effect
Procedure, shortened: as §2

[8] = BET inhibitor-based combinations targeting novel dependencies in MECOM-rearranged (r) AML: AML-194 cell line (AID 2202237; further: nearly all actives have a fitted effect of over 40% in size; further: potency means the concentration at half of the fitted maximal effect)
Procedure, shortened: as §1

[9] = molecular target: Aldehyde dehydrogenase 1A1 (Homo sapiens) (UniProt P00352); test: qHTS for Inhibitors of the Aldehyde Dehydrogenase Family (ALDH1A1) Confirmatory screens (AID 2061316); further: nearly all actives have a fitted effect of over 65% in size; further: potency means the concentration at half of the fitted maximal effect
[10] = BET inhibitor-based combinations targeting novel dependencies in MECOM-rearranged (r) AML: UCSD-AML1 cell line (AID 2202235); further: nearly all actives have a fitted effect of over 40% in size; further: potency means the concentration at half of the fitted maximal effect
Procedure, shortened: as §2

[11] = BET inhibitor-based combinations targeting novel dependencies in MECOM-rearranged (r) AML: SET-2 cell line (AID 2202231); conditions: SET-2 AML cells viability, CellTiter-Glo luminescence, 48 h; viability: stronger effect = lower value, concentration not given here; further: nearly all actives have a fitted effect of over 35% in size; further: potency means the concentration at half of the fitted maximal effect
Procedure, shortened: as §1

[12] = BET inhibitor-based combinations targeting novel dependencies in MECOM-rearranged (r) AML: AML-191 cell line (AID 2202236; further: nearly all actives have a fitted effect of over 35% in size; further: potency means the concentration at half of the fitted maximal effect)
Procedure, shortened: as §1

## Cc1ccc(CNc2ccc(N3CCOCC3)cc2)cc1
[1]
  Potency: inactive
[2]
  Potency: 11.3 µM (active)

## Cc1c(NC(=O)OC[C@@H]2COCCN2)cn2ncnc(Nc3ccc4c(cnn4Cc4cccc(F)c4)c3)c12
[1]
  Potency: inactive
[3]
  Potency: inactive
[4]
  Potency: inactive
[5]
  Potency: 10.5 µM (active)
[6]
  Potency: 18.6 µM (active)
[7]
  Potency: 20.9 µM (active)
[8]
  Potency: 23.5 µM (active)

## N#Cc1c(-c2ccc(F)c(Br)c2)no[n+]1[O-]
[1]
  Potency: 3.98 µM (active)
[2]
  Potency: 2.52 µM (active)
[4]
  Potency: inactive
[9]
  Potency: 20.1 µM (active)

## c1ccc(Cn2c(-c3ccc(OCC(C4CCNCC4)n4c(-c5ccccc5)nc5ccccc54)cc3)nc3ccccc32)cc1 (stereo not drawn)
[1]
  Potency: inactive
[3]
  Potency: inactive
[4]
  Potency: inactive
[5]
  Potency: 23.5 µM (active)
[7]
  Potency: 18.6 µM (active)
[10]
  Potency: 26.3 µM (active)

## Cn1c(=O)c2c(ncn2CC2OCCO2)n(C)c1=O
[1]
  Potency: inactive
[3]
  Potency: inactive
[4]
  Potency: inactive
[11]
  viability: 103%
[5]
  Potency: inactive
[6]
  Potency: inactive
[7]
  Potency: inactive
[10]
  Potency: inactive
[12]
  Potency: inactive
[8]
  Potency: inactive

## CC(=O)Nc1ncc(S(=O)(=O)Nc2cnccc2C(=O)Nc2nc(-c3ccccc3)cs2)s1
[1]
  Potency: inactive
[2]
  Potency: 10.1 µM (active)
[4]
  Potency: inactive
[9]
  Potency: 20.1 µM (active)

## Cn1ncc(Cl)c1-c1cc(C(=O)NC(CN)Cc2ccc(F)c(F)c2)oc1Cl (stereo not drawn)
[1]
  Potency: inactive
[3]
  Potency: inactive
[4]
  Potency: inactive
[6]
  Potency: 11.8 µM (active)
[7]
  Potency: 18.6 µM (active)
[10]
  Potency: 13.2 µM (active)
[12]
  Potency: 20.9 µM (active)
[8]
  Potency: 18.6 µM (active)

## CC(=O)Nc1ccc(-c2csc(N3CCC(C(N)=O)CC3)n2)cc1
[1]
  Potency: inactive
[2]
  Potency: 22.5 µM (active)
[4]
  Potency: inactive

## CCOc1ccc(NC(=O)NCC2CCCN2c2ccc(OC)cc2)cc1 (stereo not drawn)
[1]
  Potency: inactive
[2]
  Potency: 14.2 µM (active)

## CC(C)(C)OC(=O)N1CCN(c2ccc(NCc3ccc(-c4ccc(C#N)cc4)nc3)cc2)CC1
[1]
  Potency: inactive
[2]
  Potency: inactive
[4]
  Potency: inactive
[9]
  Potency: 15.9 µM (active)

## O=C1CCCC2=C1C(c1ccccc1)N=C(Nc1nc3ccccc3o1)N2 (stereo not drawn)
[1]
  Potency: inactive
[2]
  Potency: inactive
[4]
  Potency: inactive
[9]
  Potency: inactive

## Cc1ccc(S(=O)(=O)c2ncccc2[N+](=O)[O-])cc1
[1]
  Potency: 6.31 µM (active)
[2]
  Potency: 0.449 µM (active)

## COc1ccc(C(=O)CC2(O)C(=O)Nc3c(Cl)ccc(Cl)c32)cc1 (stereo not drawn)
[1]
  Potency: inactive
[3]
  Potency: inactive
[4]
  Potency: inactive
[11]
  Potency: 0.934 µM (active)
[6]
  Potency: inactive
[12]
  Potency: 1.05 µM (active)
[8]
  Potency: 1.86 µM (active)
